PubChem BioAssay (NCATS)
Records with an inconclusive call do not appear. Activity calls are given as the source filed them. Unless noted, calls follow the shape of the dose curve; as a rule, active = well fitted curve in the direction sought with a large enough effect; inconclusive = small, poorly fitted or top-dose-only effect, or another doubt; inactive = no such curve, though single readings can be large; an effect the other way counts as inactive or inconclusive.

How the values were obtained:
[1] = molecular target: Peroxisome proliferator-activated receptor delta (Homo sapiens) (UniProt Q03181); assay: qHTS assay for small molecule agonists of peroxisome proliferator-activated receptor delta signaling (AID 588534; calls by dose curve;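 also: 0% = DMSO basal wells and 100% = positive control agonist at 10 µM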)
Method in brief: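 Cell-based beta-lactamase reporter assay run in agonist mode: cells seeded and incubated 5 hrs at 37 C, compounds added and incubated 18 hrs at 37 C. CCF4 dye fluorescence read after 2 hrs at RT; EC50 and efficacy from Hill fits.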

[2] = molecular target: Voltage-gated inwardly rectifying potassium channel KCNH2 (Homo sapiens) (UniProt Q12809); assay: qHTS Assay for Small Molecule Inhibitors of the Human hERG Channel Activity (AID 588834);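 also: lower thallium flux fluorescence means stronger hERG block; nearly all actives have a fitted effect of over 50% in size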; also: potency is read from the fitted curve at half-maximal effect
Method in brief: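 U2OS cells BacMam-transduced with hERG, 2000 cells/well, compound ~10 min at 37 °C before stimulation buffer. FluxOR thallium flux fluorescence read kinetically on FDSS; decrease indicates block; AC50 from Hill fits.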

[3] = molecular target: Peroxisome proliferator-activated receptor gamma (Homo sapiens) (UniProt P37231); assay: qHTS assay for small molecule agonists of peroxisome proliferator-activated receptor gamma signaling (AID 588536; active = well fitted curve in the direction sought with a large enough effect in the signal ratio, with a control signal flat, not every such curve was filed as active; the % refers to the signal ratio;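 also: 0% = DMSO basal wells and 100% = rosiglitazone at 2 µM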)
Method in brief: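 Test agents, titrated, stimulated HEK293 UAS-bla cells overnight (16 h, 37 C). Substrate CCF4 was then added for two hours at room temperature before fluorescence reading.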

[4] = molecular target: Peroxisome proliferator-activated receptor gamma (Homo sapiens) (UniProt P37231); assay: qHTS assay for small molecule antagonists of peroxisome proliferator-activated receptor gamma signaling (AID 588537; active = well fitted inhibition curve with a large enough effect in the signal ratio, with a control signal flat, not every such curve was filed as active; the % refers to the signal ratio;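 also: reporter cells co-stimulated with 50 nM rosiglitazone agonist during compound treatment; % of control where 0% means no effect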)
Method in brief: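 PPAR-gamma-UAS-bla HEK293 cells (3000/well, 1% charcoal/dextran-stripped FBS) were preincubated 6-6.5 h at 37 C, given titrated compounds, then stimulated with 50 nM rosiglitazone for 16 h. Beta-lactamase activity was read with CCF4 dye; IC50 came from Hill fits.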

[5] = molecular target: Vitamin D3 receptor (Homo sapiens) (UniProt P11473); assay: qHTS assay for small molecule antagonists of vitamin D receptor signaling (AID 588541; calls by dose curve;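 also: receptor activated by calcitriol during compound treatment; % is scaled to controls: 0 for no effect and ±100 for the full control effect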)
Method in brief: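 VDR-UAS-bla HEK293T cells (2000/well, 2% charcoal-stripped FBS) were treated with titrated compounds plus 1-alpha,25-dihydroxyvitamin D3 (50 nM or 3 nM final) for 16 h at 37 C. CCF4 beta-lactamase fluorescence was read; Hill fits gave IC50.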

[6] = molecular target: Vitamin D3 receptor (Homo sapiens) (UniProt P11473); assay: qHTS assay for small molecule agonists of vitamin D receptor signaling (AID 588543; calls by dose curve;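 also: 0% = DMSO basal and 100% = reference agonist control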)
Method in brief: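 VDR-UAS-bla HEK293T cells, 2000/well, 2% charcoal-stripped FBS; compound titration 16 h at 37 C; CCF4 beta-lactamase ratio read. Normalized to 50 nM 1-alpha,25-dihydroxyvitamin D3 (100%) and DMSO; Hill fit gives EC50, efficacy.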

[7] = qHTS assay for small molecule agonists of retinoid X receptor alpha signaling (AID 588544; calls by dose curve;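 as to activation: 0% = DMSO basal wells and 100% = reference agonist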); details: HEK293T RXRa-UAS-bla, beta-lactamase reporter, 18 h; 530 nm emission
[8] = molecular target: Retinoic acid receptor RXR-alpha (Homo sapiens) (UniProt P19793); assay: as above
[9] = qHTS assay for small molecule antagonists of retinoid X receptor alpha signaling (AID 588546; active = well fitted inhibition curve with a large enough effect in the signal ratio, with a control signal flat, not every such curve was filed as active; the % refers to the signal ratio;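 also: cells stimulated with 9-cis-retinoic acid as agonist; % is scaled to controls: 0 for no effect and ±100 for the full control effect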); details: HEK293T RXRa-UAS-bla, beta-lactamase ratio, antagonist mode; measured here: W530 green channel, cytotoxicity proxy
Method in brief: (§1)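 Beta-lactamase reporter inhibition, read as CCF4 fluorescence ratio (ex 405, em 460/530 nm) after 2 h at RT. HEK293T UAS-bla cells, 2500/well, were stimulated with 9-cis-RA at 500 or 100 nM final alongside test compound for 18 h at 37 C.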

[10] = molecular target: Retinoic acid receptor RXR-alpha (Homo sapiens) (UniProt P19793); assay: as above; details: HEK293T RXRa-UAS-bla, beta-lactamase ratio, antagonist mode
Method in brief: as §1

[11] = qHTS assay for small molecule agonists of the antioxidant response element (ARE) signaling pathway (AID 651741; active = well fitted activation curve with a large enough effect in the signal ratio; the % refers to the signal ratio; also: potency is read from the fitted curve at half-maximal effect; as to activation: % of control where 0% means no effect)
Method in brief: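 ARE-bla HepG2 cells (beta-lactamase reporter under ARE control) were plated at 2,000 cells/well, preincubated 5 h at 37 C/5% CO2, then treated with DMSO-dissolved compounds for 16 h at 37 C; LiveBLAzer B/G FRET substrate added, fluorescence read after 2 h at room temperature.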

[12] = qHTS assay for small molecule activators of the p53 signaling pathway (AID 651743; active = well fitted activation curve with a large enough effect in the signal ratio, not every such curve was filed as active; the % refers to the signal ratio; also: % of control where 0% means no effect); details: HCT-116 p53RE-bla, beta-lactamase FRET ratio, 16 h; activation: stronger effect = higher value
Method in brief: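 p53RE-bla HCT-116 cells with a stably integrated beta-lactamase reporter under p53 response elements were plated, rested 5 hours at 37 C/5% CO2, then exposed to compounds in DMSO for 16 hours at 37 C. LiveBLAzer B/G FRET substrate was read after 2 hours at room temperature.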

[13] = qHTS assay for environmental chemicals that activate the Aryl hydrocarbon Receptor (AhR) signaling pathway (AID 651777); details: 1A2-DRE human hepatoma cells, luciferase, 24 h; activation: stronger effect = higher value; also: nearly all actives have a fitted effect of over 15% in size; also: potency is read from the fitted curve at half-maximal effect; as to activation: % of control where 0% means no effect
Method in brief: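 Induction of CYP1A2 transcription through AhR is detected by luciferase in 1A2-DRE hepatoma cells. Compounds or DMSO act for 24 hr at 37 C before a 30 min One-Glo step at room temperature.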

[14] = molecular target: Peroxisome proliferator-activated receptor alpha (Homo sapiens) (UniProt Q07869); assay: qHTS assay for small molecule agonists of the peroxisome proliferator-activated receptor alpha (PPARalpha) signaling pathway (AID 651778); details: PathHunter PPARalpha complementation, chemiluminescence, 6 h; max response: stronger effect = higher value; also: % of control where 0% means no effect
Method in brief: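 Cells plated at 2,000/well and held overnight at 37 C, 5% CO2, then compound added by pin tool for 6 hr; after PathHunter detection reagent and 60 min at room temperature, chemiluminescence from enzyme complementation was read.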

[15] = qHTS assay for small molecule agonists of the antioxidant response element (ARE) signaling pathway measured by Nrf2-dependant transcriptional activity (AID 720636; active = well fitted curve in the direction sought with a large enough effect in the repeat runs; an effect the other way counts as inactive or inconclusive;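 also: HepG2 cells with an ARE-driven luciferase reporter; % of control where 0% means no effect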)
Method in brief: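 We exposed ARE-luc HepG2 cells, seeded in assay medium with 1% dialyzed FBS and allowed 6 hr to adhere, to test compounds overnight (16 hr, 37 C) before measuring luciferase with ONE-Glo.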

[16] = qHTS assay for small molecule agonists of the antioxidant response element (ARE) signaling pathway measured by Nrf2-dependant transcriptional activity - cell viability counter screen (AID 720653; active = well fitted curve in the direction sought with a large enough effect in the repeat runs; an effect the other way counts as inactive or inconclusive; also: % is scaled to controls: 0 for no effect and ±100 for the full control effect); details: ARE-bla HepG2 viability, CellTiter-Glo ATP luminescence, 16 h; max response: stronger effect = lower value
Method in brief: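 ARE-bla HepG2 cells (2,000/well) rested 5 hrs at 37C/5% CO2, then exposed to compounds in DMSO for 16 hrs. Viability was read in the same wells as intracellular ATP by luminescence, 30 min at room temperature after reagent addition.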

[17] = qHTS assay for cell viability of HEK293 cells (AID 743288); details: ATP luminescence (CellTiter-Glo), 18 h; max response: stronger effect = lower value; also: % is scaled to controls: 0 for no effect and ±100 for the full control effect; nearly all actives have a fitted effect of over 50% in size
Method in brief: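 Parental HEK293 cells, 2,000 per well, preincubated at least 5 h at 37 C, then exposed to compounds in DMSO for 18 h at 37 C. Viability by CellTiter-Glo ATP luminescence after 30 min at room temperature.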

[18] = qHTS assay for cell viability of the p53RE-bla HCT-116 cell line (AID 743292); also: % is scaled to controls: 0 for no effect and ±100 for the full control effect; nearly all actives have a fitted effect of over 55% in size
Method in brief: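 In this qHTS counter-screen, metabolically competent p53RE-bla HCT-116 cells were counted via their ATP content. Compounds were applied for 16 h at 37 C and luciferase-coupled luminescence was measured.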

[19] = molecular target: Nuclear receptor subfamily 1 group I member 2 (Rattus norvegicus) (UniProt Q9R1A7); assay: qHTS assay for small molecule activators of the rat pregnane X receptor (rPXR) signaling pathway (AID 651751; call rule not given here; also: 0% is about no effect); details: rPXR reporter cells, luciferase (One-Glo), 24 h
[20] = qHTS assay for small molecule activators of the human pregnane X receptor (PXR) signaling pathway (AID 720659; call rule not given here; also: 0% is about no effect)
[21] = molecular target: Cytochrome P450 3A4 (Homo sapiens) (UniProt P08684); assay: qHTS Assay for Activators of Cytochrome P450 3A4 (AID 885); also: nearly all actives have a fitted effect of over 65% in size
Method in brief: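 Steps: enzyme/substrate mix dispensed; compound added, 10 min RT; NADPH regeneration solution added, 60 min RT; luciferin detection buffer stops reaction; 20 min later luminescence measured.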

[22] = qHTS assay for small molecule disruptors of the mitochondrial membrane potential - 1 hr assay (AID 651754; calls by dose curve; also: potency is read from the fitted curve at half-maximal effect; nearly all actives have a fitted effect of over 35% in size)
Method in brief: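 HepG2 cells, attached overnight at 37C, were exposed to compound or DMSO vehicle for 1 hr at 37C, 5% CO2, then stained with Mito-MPS dye for 30 min. Red aggregate versus green monomer fluorescence reports membrane potential.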

[23] = qHTS assay for small molecule disruptors of the mitochondrial membrane potential - 5 hr assay (AID 651755; calls by dose curve; also: potency is read from the fitted curve at half-maximal effect; nearly all actives have a fitted effect of over 40% in size)
Method in brief: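 HepG2 cells, attached overnight at 37C, were exposed to compound or DMSO for 5 hr at 37C, 5% CO2. Mito-MPS dye was then added for 30 min, and fluorescence read at 490/535 nm (monomers) and 540/590 nm (aggregates).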

[24] = molecular target: Nuclear receptor ROR-gamma (Homo sapiens) (UniProt P51449); assay: qHTS assay for small molecule antagonists of the retinoid-related orphan receptor gamma (ROR-gamma) signaling pathway (AID 651802); also: % is scaled to controls: 0 for no effect and ±100 for the full control effect; nearly all actives have a fitted effect of over 60% in size
Method in brief: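 CHO cells carrying TET-inducible ROR-gamma and an ROR response element–luciferase reporter were exposed to compound, then induced with doxycycline. After 16hr at 37C, luminescence was read; lower signal indicates antagonism.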

[25] = molecular target: Luciferin 4-monooxygenase (Photinus pyralis) (UniProt P08659); assay: Biochemical firefly luciferase enzyme assay for NPC (AID 624030); also: potency is read from the fitted curve at half-maximal effect; nearly all actives have a fitted effect of over 70% in size
Method in brief: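 Counter-screen for direct inhibition of the luciferase enzyme by approved-drug library compounds, run at 10 nM enzyme in 50 mM Tris acetate (final). Luminescence was read within 5 min of enzyme-buffer addition and normalized to PTC124 versus DMSO (0%).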

[26] = S16 Schwann cell PMP22 intronic element firefly luciferase assay (AID 624032);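 also: plate controls were DMSO for no effect and PTC124 positive control mean for full effect; nearly all actives have a fitted effect of over 30% in size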
Method in brief: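 Rat S16 Schwann cells stably carrying a PMP22 intronic element-driven Fluc reporter were seeded overnight, then exposed to compounds for 24 h at 37 °C. Luminescence was normalized to PTC124 (positive control) and DMSO (0% activity).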

[27] = Cell Viability - LYMP2-004 (AID 966);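 also: plate controls were DMSO only for no effect and tetraoctylammonium bromide control for full effect; nearly all actives have a fitted effect of over 65% in size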
Method in brief: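 Human lymphoblastoid cells (2500/well) in complete medium were treated with compounds for 24 hr at 37 C, then intracellular ATP was measured by CellTiter-Glo luminescence. AC50 values came from Hill-equation fits of concentration-response data.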

[28] = Cell Viability - LYMP2-025 (AID 976);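 also: plate controls were DMSO only for no effect and tetraoctylammonium bromide control for full effect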
Method in brief: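 Human lymphoblastoid LYMP2-025 cells (2500/well) were pre-incubated 5 hr at 37 C, then treated with compounds for 24 hr at 37 C in complete medium. Viability was read as intracellular ATP by CellTiter-Glo luminescence; AC50 from Hill fits.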

[29] = S16 Schwann cell PMP22 intronic element beta-lactamase assay (AID 624044; calls by dose curve;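 also: 0% = DMSO and -100% = potassium clavulanate positive control; nearly all actives have a fitted effect of over 15% in size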); details: S16 rat Schwann cells, PMP22 element beta-lactamase FRET, 24 h; ratio activity, negative = inhibition: at 38.3 µM (top of the series)
Method in brief: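 Rat S16 Schwann cells with beta-Lac driven by a PMP22 intronic element, compound-treated 24 h at 37 °C. LiveBLAzer FRET B/G read: 460 nm normalized to potassium clavulanate vs DMSO; 535 nm FRET as viability; concentration-effect curves classified.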

Chain of Retinoic acid receptor RXR-alpha (Homo sapiens) (P19793 whole entry, looked up): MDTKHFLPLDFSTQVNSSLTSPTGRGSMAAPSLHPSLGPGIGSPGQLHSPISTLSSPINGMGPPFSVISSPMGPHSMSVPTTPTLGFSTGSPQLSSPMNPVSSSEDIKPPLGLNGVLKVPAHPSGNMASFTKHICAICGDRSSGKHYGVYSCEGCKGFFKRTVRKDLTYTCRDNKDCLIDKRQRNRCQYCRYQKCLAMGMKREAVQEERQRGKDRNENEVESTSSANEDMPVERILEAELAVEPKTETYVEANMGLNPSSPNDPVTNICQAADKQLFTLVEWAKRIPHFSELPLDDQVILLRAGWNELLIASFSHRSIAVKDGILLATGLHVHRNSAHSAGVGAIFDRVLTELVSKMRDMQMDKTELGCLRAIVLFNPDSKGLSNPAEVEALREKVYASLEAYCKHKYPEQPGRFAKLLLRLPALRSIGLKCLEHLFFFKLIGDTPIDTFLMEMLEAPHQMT
Chain of Peroxisome proliferator-activated receptor delta (Homo sapiens) (Q03181 whole entry, looked up): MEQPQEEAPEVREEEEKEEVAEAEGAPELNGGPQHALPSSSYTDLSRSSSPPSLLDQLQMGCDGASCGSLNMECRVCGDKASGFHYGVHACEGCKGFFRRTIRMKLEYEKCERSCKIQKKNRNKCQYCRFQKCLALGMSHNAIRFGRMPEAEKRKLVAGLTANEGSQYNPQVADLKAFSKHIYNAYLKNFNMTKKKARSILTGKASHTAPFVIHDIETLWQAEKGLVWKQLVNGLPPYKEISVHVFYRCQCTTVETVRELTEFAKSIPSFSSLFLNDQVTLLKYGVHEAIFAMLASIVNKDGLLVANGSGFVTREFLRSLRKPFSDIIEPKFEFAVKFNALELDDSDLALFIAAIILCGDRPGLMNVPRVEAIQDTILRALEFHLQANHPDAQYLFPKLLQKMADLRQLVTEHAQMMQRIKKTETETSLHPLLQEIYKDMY
Chain of Peroxisome proliferator-activated receptor gamma (Homo sapiens) (P37231 whole entry, looked up): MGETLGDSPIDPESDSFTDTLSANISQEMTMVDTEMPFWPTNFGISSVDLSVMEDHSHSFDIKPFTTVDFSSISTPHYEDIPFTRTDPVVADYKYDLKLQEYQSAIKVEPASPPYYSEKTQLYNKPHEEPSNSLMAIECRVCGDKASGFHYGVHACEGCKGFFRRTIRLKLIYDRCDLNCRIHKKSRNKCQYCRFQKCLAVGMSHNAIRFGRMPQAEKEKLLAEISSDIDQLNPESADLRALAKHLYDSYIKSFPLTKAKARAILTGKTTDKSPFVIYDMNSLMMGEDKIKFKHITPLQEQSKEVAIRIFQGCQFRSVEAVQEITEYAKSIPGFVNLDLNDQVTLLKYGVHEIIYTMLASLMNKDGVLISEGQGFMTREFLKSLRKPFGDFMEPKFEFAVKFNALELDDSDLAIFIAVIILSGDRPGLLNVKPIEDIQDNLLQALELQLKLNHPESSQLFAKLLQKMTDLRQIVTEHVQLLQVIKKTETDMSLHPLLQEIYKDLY
Chain of Vitamin D3 receptor (Homo sapiens) (P11473 whole entry, looked up): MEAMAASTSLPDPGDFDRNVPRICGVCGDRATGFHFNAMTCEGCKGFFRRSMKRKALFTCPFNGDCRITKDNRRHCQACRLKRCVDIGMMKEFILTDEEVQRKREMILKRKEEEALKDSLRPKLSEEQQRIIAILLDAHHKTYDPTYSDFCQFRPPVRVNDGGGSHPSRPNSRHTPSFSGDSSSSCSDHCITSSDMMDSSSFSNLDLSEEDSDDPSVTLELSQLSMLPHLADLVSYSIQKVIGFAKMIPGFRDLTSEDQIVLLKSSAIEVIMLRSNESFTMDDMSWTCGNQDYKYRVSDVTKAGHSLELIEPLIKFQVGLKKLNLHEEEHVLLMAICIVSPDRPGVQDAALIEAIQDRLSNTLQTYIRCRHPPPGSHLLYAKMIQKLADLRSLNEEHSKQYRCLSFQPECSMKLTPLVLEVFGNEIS
Chain of Voltage-gated inwardly rectifying potassium channel KCNH2 (Homo sapiens) (Q12809 whole entry, looked up): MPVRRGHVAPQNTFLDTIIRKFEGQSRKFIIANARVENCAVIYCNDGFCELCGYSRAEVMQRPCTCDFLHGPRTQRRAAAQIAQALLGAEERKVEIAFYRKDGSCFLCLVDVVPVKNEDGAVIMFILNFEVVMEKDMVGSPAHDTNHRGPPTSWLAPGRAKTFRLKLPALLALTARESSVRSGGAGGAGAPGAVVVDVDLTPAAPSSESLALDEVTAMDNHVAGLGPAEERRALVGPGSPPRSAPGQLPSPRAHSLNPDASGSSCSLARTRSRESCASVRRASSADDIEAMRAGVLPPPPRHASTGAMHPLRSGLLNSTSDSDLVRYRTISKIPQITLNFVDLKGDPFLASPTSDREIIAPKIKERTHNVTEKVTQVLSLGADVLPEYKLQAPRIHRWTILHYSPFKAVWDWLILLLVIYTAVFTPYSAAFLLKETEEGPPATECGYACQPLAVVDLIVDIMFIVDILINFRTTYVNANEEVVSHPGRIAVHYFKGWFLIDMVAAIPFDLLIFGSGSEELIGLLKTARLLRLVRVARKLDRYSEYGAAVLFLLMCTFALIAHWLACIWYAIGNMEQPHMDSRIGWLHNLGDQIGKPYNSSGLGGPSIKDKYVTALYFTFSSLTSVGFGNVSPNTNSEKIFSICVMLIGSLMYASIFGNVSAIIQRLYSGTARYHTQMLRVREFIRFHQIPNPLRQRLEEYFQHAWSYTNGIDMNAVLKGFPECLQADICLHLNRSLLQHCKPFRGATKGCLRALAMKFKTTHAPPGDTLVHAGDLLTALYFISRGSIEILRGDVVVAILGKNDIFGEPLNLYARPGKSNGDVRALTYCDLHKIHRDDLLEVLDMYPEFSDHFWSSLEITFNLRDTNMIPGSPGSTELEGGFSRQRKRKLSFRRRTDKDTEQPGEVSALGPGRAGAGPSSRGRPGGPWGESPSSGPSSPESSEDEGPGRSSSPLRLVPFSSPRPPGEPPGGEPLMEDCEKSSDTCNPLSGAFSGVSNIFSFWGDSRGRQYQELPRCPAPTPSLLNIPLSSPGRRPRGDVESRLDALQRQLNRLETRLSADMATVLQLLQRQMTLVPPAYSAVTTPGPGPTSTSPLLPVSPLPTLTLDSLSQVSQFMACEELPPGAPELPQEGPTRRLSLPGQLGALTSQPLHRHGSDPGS
Chain of Peroxisome proliferator-activated receptor alpha (Homo sapiens) (Q07869 whole entry, looked up): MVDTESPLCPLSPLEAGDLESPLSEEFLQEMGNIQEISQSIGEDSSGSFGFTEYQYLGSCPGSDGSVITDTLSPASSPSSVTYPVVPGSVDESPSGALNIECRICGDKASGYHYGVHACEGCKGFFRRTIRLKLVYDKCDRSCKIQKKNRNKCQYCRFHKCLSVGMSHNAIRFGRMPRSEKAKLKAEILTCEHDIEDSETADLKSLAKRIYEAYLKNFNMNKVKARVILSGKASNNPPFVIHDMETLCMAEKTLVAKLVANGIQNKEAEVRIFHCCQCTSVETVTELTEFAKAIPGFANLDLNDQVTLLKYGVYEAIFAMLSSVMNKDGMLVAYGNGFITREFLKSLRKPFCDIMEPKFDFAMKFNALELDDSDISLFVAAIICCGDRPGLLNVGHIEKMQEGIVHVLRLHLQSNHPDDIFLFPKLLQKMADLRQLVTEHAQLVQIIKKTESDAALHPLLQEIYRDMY
Chain of Nuclear receptor ROR-gamma (Homo sapiens) (P51449 whole entry, looked up): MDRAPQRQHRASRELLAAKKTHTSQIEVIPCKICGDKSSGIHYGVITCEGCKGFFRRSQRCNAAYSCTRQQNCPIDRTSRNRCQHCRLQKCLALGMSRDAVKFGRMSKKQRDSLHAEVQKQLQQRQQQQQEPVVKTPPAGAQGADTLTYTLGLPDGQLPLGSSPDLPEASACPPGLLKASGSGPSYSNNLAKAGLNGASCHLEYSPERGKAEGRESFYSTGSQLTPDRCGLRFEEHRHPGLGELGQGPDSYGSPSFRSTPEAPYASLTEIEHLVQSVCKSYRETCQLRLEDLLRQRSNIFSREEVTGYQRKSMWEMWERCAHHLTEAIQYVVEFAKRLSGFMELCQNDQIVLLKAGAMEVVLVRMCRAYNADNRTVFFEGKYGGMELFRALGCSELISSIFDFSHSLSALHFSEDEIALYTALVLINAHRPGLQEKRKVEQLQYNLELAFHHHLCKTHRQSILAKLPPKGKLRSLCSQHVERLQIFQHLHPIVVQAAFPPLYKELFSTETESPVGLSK
Chain of Luciferin 4-monooxygenase (Photinus pyralis) (P08659 whole entry, looked up): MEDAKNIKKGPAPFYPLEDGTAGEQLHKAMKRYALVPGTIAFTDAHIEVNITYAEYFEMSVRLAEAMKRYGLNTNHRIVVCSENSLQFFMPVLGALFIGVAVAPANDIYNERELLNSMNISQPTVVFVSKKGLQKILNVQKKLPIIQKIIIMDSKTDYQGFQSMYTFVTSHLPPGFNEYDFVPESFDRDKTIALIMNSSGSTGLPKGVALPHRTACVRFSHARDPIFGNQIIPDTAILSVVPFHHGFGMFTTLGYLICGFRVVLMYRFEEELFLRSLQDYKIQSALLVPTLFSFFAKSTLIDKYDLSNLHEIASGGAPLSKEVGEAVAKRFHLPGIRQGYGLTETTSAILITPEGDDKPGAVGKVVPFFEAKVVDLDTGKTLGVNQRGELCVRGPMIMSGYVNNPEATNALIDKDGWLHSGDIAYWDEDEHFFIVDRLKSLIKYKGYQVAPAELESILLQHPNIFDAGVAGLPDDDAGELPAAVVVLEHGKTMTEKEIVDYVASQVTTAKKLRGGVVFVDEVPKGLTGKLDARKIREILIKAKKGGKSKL
Chain of Nuclear receptor subfamily 1 group I member 2 (Rattus norvegicus) (Q9R1A7 whole entry, looked up): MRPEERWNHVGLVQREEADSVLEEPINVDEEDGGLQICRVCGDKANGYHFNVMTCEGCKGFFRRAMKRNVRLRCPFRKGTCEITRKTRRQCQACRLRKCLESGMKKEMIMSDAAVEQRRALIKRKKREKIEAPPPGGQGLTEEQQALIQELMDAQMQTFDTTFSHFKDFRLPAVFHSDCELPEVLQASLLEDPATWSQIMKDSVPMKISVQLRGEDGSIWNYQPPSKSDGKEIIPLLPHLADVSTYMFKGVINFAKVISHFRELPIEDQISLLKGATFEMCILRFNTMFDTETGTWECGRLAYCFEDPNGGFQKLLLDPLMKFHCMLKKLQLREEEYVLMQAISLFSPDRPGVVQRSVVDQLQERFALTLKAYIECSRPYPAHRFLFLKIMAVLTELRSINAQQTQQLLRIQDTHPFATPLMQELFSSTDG

CN(C)C(=O)Nc1ccccc1
inactive: outcome [1]

Cc1ccc(Br)cc1
inactive: outcome [1]

c1ccc2c(c1)Oc1ccccc1S2
active: Potency [2] 28.2 µM
inactive: outcome [1]

Cc1cc(Cl)ccc1N=CN(C)C
-3.88%: max response [9]
-2.15%: max response [7]
inactive: outcome [1] | Potency [3] | Potency [4] | Potency [5] | outcome [6] | Potency [8] | max response [10] -16.2% | Potency [11] | activation [12] 0.7% | activation [13] 1.22% | max response [14] -0.583% | Potency [15] | max response [16] -12.3% | max response [17] -10.1% | Potency [18] | max response [19] 1.62% | outcome [20]

Cc1c(N)cccc1N
active: Potency [22] 37.6 µM | Potency [23] 37.6 µM
inactive: Potency [21] | outcome [1] | Potency [24]

[O-][N+](=Nc1ccccc1)c1ccccc1
active: Potency [25] 12.8 µM
inactive: outcome [1] | Potency [2] | Potency [26] | Potency [24]

C=CCCC
inactive: outcome [1]
active: Potency [11] 66.8 µM | Potency [13] 22.4 µM

CCOP(=O)(SC(C)CC)N1CCSC1=O (stereo unspecified)
inactive: outcome [1] | Potency [3] | Potency [4] | outcome [6] | max response [10] 14.8% | activation [13] -0.193% | max response [14] 1.22% | Potency [15] | max response [16] 14.1% | max response [17] 6.21%
-8.5%: max response [9]

Cc1ccccc1
inactive: Potency [27] | Potency [28] | outcome [1] | Potency [29]
